# Measurements as given in PubChem BioAssay AID1159580 (chemical genetic matrix, 2015).
# Where “and” joins values, the source holds several entries; their conditions need not be identical. Equal values may be shown once. About 2,000 (36%) of roughly 5,500 compounds were called active. Roughly 18% stayed inconclusive and do not appear here. The list shows a part of the results. Values without a mark were called inactive. Rule as the data show it: active = normalized growth mostly below about 0.91 (no sharp cut-off); inconclusive = no clear call, values can overlap the other calls; inactive = mostly above about 0.92.
# Assay: chemical genetic growth profiling, strain panel (AID 1159580);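 also: tested at 20 µM; growth read once vehicle control cultures reached saturation at 30 °C; 1 = growth at the plate median or of vehicle wells; lower values mean less growth of the strain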
# Conditions: S. cerevisiae deletion strains, growth OD
smiles,measurement,setting,value
C#CC1(O)CCC2C3CCC4=CC(=O)CCC4(C)C3CCC21C (stereo unspecified),normalized growth,"locus YAL021C, strain ccr4, hits give low values",0.973
same,normalized growth,"locus YAL026C, strain drs2, hits give low values",0.982
same,normalized growth,"locus YAL030W, strain snc1, hits give low values",0.995
same,normalized growth,"locus YBL061C, strain skt5, hits give low values",0.96
same,normalized growth,"locus YBR009C, strain hhf1, hits give low values",0.979
same,normalized growth,"locus YBR021W, strain FUR4, hits give low values",0.985
same,normalized growth,"locus YBR023C, strain chs3, hits give low values",0.981
same,normalized growth,"locus YBR171W, strain sec66, hits give low values",0.981
same,normalized growth,"locus YBR229C, strain ROT2, hits give low values",0.985
same,normalized growth,"locus YBR231C, strain swc5, hits give low values",0.977
same,normalized growth,"locus YBR279W, strain paf1, hits give low values",0.985
same,normalized growth,"locus YCL011C, strain gbp2, hits give low values",0.994
same,normalized growth,"locus YCL016C, strain dcc1, hits give low values",0.968
same,normalized growth,"locus YCL029C, strain bik1, hits give low values",0.984
same,normalized growth,"locus YCL069W, strain vba3, hits give low values",1
same,normalized growth,"locus YCR088W, strain abp1, hits give low values",0.992
same,normalized growth,"locus YDL005C, strain med2, hits give low values",0.976
same,normalized growth,"locus YDL035C, strain GPR1, hits give low values",0.981
same,normalized growth,"locus YDL040C, strain nat1, hits give low values",0.97
same,normalized growth,"locus YDL074C, strain BRE1, hits give low values",1.01
same,normalized growth,"locus YDL101C, strain DUN1, hits give low values",0.979
same,normalized growth,"locus YDL185W, strain tfp1, hits give low values",0.981
same,normalized growth,"locus YDL192W, strain arf1, hits give low values",0.98
same,normalized growth,"locus YDR001C, strain nth1, hits give low values",0.977
same,normalized growth,"locus YDR069C, strain doa4, hits give low values",0.933
same,normalized growth,"locus YDR101C, strain arx1, hits give low values",1.02
same,normalized growth,"locus YDR137W, strain rgp1, hits give low values",1.19 [resistant] (active)
same,normalized growth,"locus YDR159W, strain sac3, hits give low values",0.937
same,normalized growth,"locus YDR162C, strain NBP2, hits give low values",0.971
same,normalized growth,"locus YDR195W, strain ref2",0.975
same,normalized growth,"locus YDR297W, strain sur2, hits give low values",0.98
same,normalized growth,"locus YDR318W, strain mcm21, hits give low values",0.97
same,normalized growth,"locus YDR334W, strain swr1, hits give low values",0.954
same,normalized growth,"locus YDR335W, strain msn5, hits give low values",0.981
same,normalized growth,"locus YDR388W, hits give low values",0.976
same,normalized growth,"locus YDR392W, strain spt3, hits give low values",0.918
same,normalized growth,"locus YDR502C, strain sam2, hits give low values",0.985
same,normalized growth,"locus YEL003W, strain gim4, hits give low values",0.976
same,normalized growth,"locus YEL037C, strain rad23, hits give low values",0.969
same,normalized growth,"locus YEL061C, strain CIN8 (second series), hits give low values",0.965
same,normalized growth,"locus YEL061C, strain CIN8, hits give low values",0.996
same,normalized growth,"locus YER015W, strain faa2, hits give low values",0.992
same,normalized growth,"locus YER016W, strain bim1, hits give low values",0.996
same,normalized growth,"locus YER110C, hits give low values",0.968
same,normalized growth,"locus YER111C, strain swi4, hits give low values",0.99
same,normalized growth,"locus YER155C, strain BEM2 (second series), hits give low values",1.02
same,normalized growth,"locus YER155C, strain BEM2, hits give low values",0.982
same,normalized growth,"locus YER167W, strain BCK2, hits give low values",0.994
same,normalized growth,"locus YFR010W, strain ubp6, hits give low values",0.995
same,normalized growth,"locus YGL078C, strain dbp3, hits give low values",0.95
same,normalized growth,"locus YGL086W, strain mad1, hits give low values",1.01
same,normalized growth,"locus YGL167C, strain pmr1, hits give low values",0.976
same,normalized growth,"locus YGL173C, strain kem1, hits give low values",0.986
same,normalized growth,"locus YGL227W, strain vid30, hits give low values",0.983
same,normalized growth,"locus YGL240W, strain doc1, hits give low values",0.987
same,normalized growth,"locus YGL248W, strain PDE1, hits give low values",0.99
same,normalized growth,"locus YGL253W, strain hxk2, hits give low values",0.978
same,normalized growth,"locus YGR135W, strain pre9, hits give low values",0.947
same,normalized growth,"locus YGR252W, strain gcn5, hits give low values",0.956
same,normalized growth,"locus YHR013C, strain ard1, hits give low values",0.994
same,normalized growth,"locus YHR027C, strain rpn1, hits give low values",0.948
same,normalized growth,"locus YHR030C, strain SLT2, hits give low values",0.998 and 1
same,normalized growth,"locus YHR079C, strain IRE1 (second series), hits give low values",0.983
same,normalized growth,"locus YHR079C, strain IRE1, hits give low values",1
same,normalized growth,"locus YHR094C, strain hxt1, hits give low values",0.968
same,normalized growth,"locus YHR129C, strain ARP1, hits give low values",0.999
same,normalized growth,"locus YHR142W, strain chs7, hits give low values",0.98
same,normalized growth,"locus YHR200W, strain rpn10, hits give low values",0.986
same,normalized growth,"locus YIL066C, strain RNR3, hits give low values",0.989
same,normalized growth,"locus YIL073C, strain SPO22, hits give low values",0.933
same,normalized growth,"locus YIL125W, strain kgd1, hits give low values",0.978
same,normalized growth,"locus YIR030C, strain dcg1, hits give low values",0.984
same,normalized growth,"locus YJL092W, strain hpr5, hits give low values",0.977
same,normalized growth,"locus YJL095W, strain BCK1 (second series), hits give low values",0.981
same,normalized growth,"locus YJL095W, strain BCK1, hits give low values",0.981 and 1.01
same,normalized growth,"locus YJL115W, strain asf1, hits give low values",0.954
same,normalized growth,"locus YJL129C, strain trk1, hits give low values",0.97
same,normalized growth,"locus YJL134W, strain LCB3, hits give low values",0.983
same,normalized growth,"locus YJL154C, strain vps35, hits give low values",0.972
same,normalized growth,"locus YJL164C, strain tpk1, hits give low values",0.978
same,normalized growth,"locus YJL166W, strain qcr8, hits give low values",0.983
same,normalized growth,"locus YJL168C, strain set2, hits give low values",0.977
same,normalized growth,"locus YJL187C, strain SWE1 (second series), hits give low values",1.01
same,normalized growth,"locus YJR043C, strain POL32, hits give low values",1.03
same,normalized growth,"locus YJR066W, strain TOR1, hits give low values",0.957
same,normalized growth,"locus YJR075W, strain HOC1, hits give low values",1
